# Measured values reported in PubChem BioAssay (Tox21).
# A number with no mark means an inactive call. Results filed as inconclusive are left out. A call without a number means that no potency is given here. Active and inactive are the calls of the source. Calls come from the whole dose curve; as a rule, active = well fitted activation curve with a large enough effect in the repeat runs; inconclusive = weak or mixed curves; inactive = flat fitted curve, though single readings scatter.
# Assay: A CellTox Green Cytotoxicity Assay to monitor cytotoxicity in HEK293 cells - 32 hour (AID 1224881); note: nearly all actives have a fitted effect of over 40% in size
# Conditions: CellTox Green fluorescence; series mostly up to 76.8 µM
# Method in brief: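 Nonlytic real-time cytotoxicity: HEK293 + CellTox Green reagent plated, 5 h preincubation, pintool compound addition (23 nL in DMSO), 37 C for 40 h, fluorescence measured at successive time points.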
Compound,Potency,cytotoxicity increase
COc1nc(N)nc2nc[nH]c12,inactive,–
OC1OCCOC1O (centres undefined),inactive,–
CCCCCCC1(C)CCC(=O)O1 (centres undefined),inactive,–
C#CCN[C@@H]1CCc2ccccc21,inactive,–
CC(=O)OC1CCCCC1C(C)(C)C (centres undefined),inactive,–
CCOc1cccc(N)c1,inactive,–
CC1(C)Oc2ccc(C#N)cc2[C@@H](N2CCCC2=O)[C@@H]1O,inactive,–
COc1ccc(CCO)cc1,inactive,–
C/C(CC(C)C)=N\O,inactive,–
[O-][n+]1cccc(/C(Cl)=N/OC[C@@H](O)CN2CCCCC2)c1,inactive,–
CC(=O)OCC(=O)Nc1cc(C#N)cc(NC(=O)COC(C)=O)c1Cl,inactive,–
CNCCS(=O)(=O)O,inactive,–
CCC(=O)CC,inactive,–
CC(=O)O[C@@H]1CC2CCC1(C)C2(C)C (some centres undefined),inactive,–
NCc1ccc(S(N)(=O)=O)cc1,inactive,–
Cn1c(=O)c2[nH]c(Br)nc2n(C)c1=O,inactive,–
CCC[C@@H]1C[C@@H](C(=O)N[C@@H]([C@H]2O[C@H](SC)[C@H](O)[C@@H](O)[C@H]2O)[C@@H](C)O)N(C)C1,inactive,–
O=Cc1cc2ccccc2o1,inactive,–
Cc1c(N)cccc1Cl,inactive,–

Compound,Potency,cytotoxicity increase
Cc1ccccc1C(N)=O,inactive,–
O=C(Cn1ccnc1[N+](=O)[O-])NCc1ccccc1,inactive,–
CC(C)=CCC/C(C)=C/COC=O,inactive,–
COC(=O)c1ccccc1C(=O)O,inactive,–
CCO,inactive,–
CC(C)OC(=O)CCC(=O)OC(C)C,inactive,–
CCOc1ccccc1OCC1CNCCO1 (centres undefined),inactive,–
CCCCCCCCCCCCCCC(=O)NC(CO)CCCCCCCCCCCCCC (centres undefined),inactive,–
O=C(CCCCC(=O)Nc1c(I)cc(I)c(C(=O)O)c1I)Nc1c(I)cc(I)c(C(=O)O)c1I,inactive,–
CC1(C)O[C@H]2CC(=O)OC[C@]23[C@H]2CC[C@@]4(C)[C@H](c5ccoc5)OC(=O)[C@H]5O[C@]54[C@]2(C)C(=O)C[C@@H]13,inactive,–
CCCCCCCCCCCCCCCCCCOCCO,–,8.15% [at 15.8 µM]
CC1=C(C(=O)O)N2C(=O)[C@@H](NC(=O)[C@H](N)C3=CCC=CC3)[C@H]2SC1,inactive,–
CC(=O)OC(C)=O,inactive,–
Cc1ccc(N)cc1S(=O)(=O)O,inactive,–
COC(=O)c1cccc(Cl)c1,inactive,–
CC(=O)O[Si](C)(OC(C)=O)OC(C)=O,inactive,–
CC1(C)CC(OC(=O)CCCCCCCCC(=O)OC2CC(C)(C)NC(C)(C)C2)CC(C)(C)N1,–,-5.67% [at 15.8 µM]
CCOC(=O)CC1(C)OCC(C)O1 (centres undefined),inactive,–

# Assay: A CellTox Green Cytotoxicity Assay to monitor cytotoxicity in HepG2 cells - 0 hour (AID 1224882); note: nearly all actives have a fitted effect of over 35% in size
# Conditions: CellTox Green fluorescence; series mostly up to 76.8 µM
# Method in brief: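 Read-out is fluorescence of a cyanine dye excluded from live cells that stains DNA of dead HepG2 cells, with signal proportional to cytotoxicity. Plates were read at 0, 8, 16, 24, 32 and 40 h after compound addition.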
Compound,Potency,cytotoxicity
COc1nc(N)nc2nc[nH]c12,inactive,–
OC1OCCOC1O (centres undefined),inactive,–
CCCCCCC1(C)CCC(=O)O1 (centres undefined),inactive,–
C#CCN[C@@H]1CCc2ccccc21,inactive,–
CC(=O)OC1CCCCC1C(C)(C)C (centres undefined),inactive,–
CCOc1cccc(N)c1,inactive,–
CC1(C)Oc2ccc(C#N)cc2[C@@H](N2CCCC2=O)[C@@H]1O,inactive,–
COc1ccc(CCO)cc1,inactive,–
C/C(CC(C)C)=N\O,inactive,–
[O-][n+]1cccc(/C(Cl)=N/OC[C@@H](O)CN2CCCCC2)c1,inactive,–
CC(=O)OCC(=O)Nc1cc(C#N)cc(NC(=O)COC(C)=O)c1Cl,inactive,–
CNCCS(=O)(=O)O,inactive,–
CCC(=O)CC,inactive,–
CC(=O)O[C@@H]1CC2CCC1(C)C2(C)C (some centres undefined),inactive,–
NCc1ccc(S(N)(=O)=O)cc1,inactive,–
Cn1c(=O)c2[nH]c(Br)nc2n(C)c1=O,inactive,–
CCC[C@@H]1C[C@@H](C(=O)N[C@@H]([C@H]2O[C@H](SC)[C@H](O)[C@@H](O)[C@H]2O)[C@@H](C)O)N(C)C1,inactive,–
O=Cc1cc2ccccc2o1,inactive,–
Cc1c(N)cccc1Cl,inactive,–

Compound,Potency,cytotoxicity
Cc1ccccc1C(N)=O,inactive,–
O=C(Cn1ccnc1[N+](=O)[O-])NCc1ccccc1,inactive,–
CC(C)=CCC/C(C)=C/COC=O,inactive,–
COC(=O)c1ccccc1C(=O)O,inactive,–
CCO,inactive,–
CC(C)OC(=O)CCC(=O)OC(C)C,inactive,–
CCOc1ccccc1OCC1CNCCO1 (centres undefined),inactive,–
CCCCCCCCCCCCCCC(=O)NC(CO)CCCCCCCCCCCCCC (centres undefined),inactive,–
O=C(CCCCC(=O)Nc1c(I)cc(I)c(C(=O)O)c1I)Nc1c(I)cc(I)c(C(=O)O)c1I,inactive,–
CC1(C)O[C@H]2CC(=O)OC[C@]23[C@H]2CC[C@@]4(C)[C@H](c5ccoc5)OC(=O)[C@H]5O[C@]54[C@]2(C)C(=O)C[C@@H]13,inactive,–
CCCCCCCCCCCCCCCCCCOCCO,–,-0.0743% [at 15.8 µM]
CC1=C(C(=O)O)N2C(=O)[C@@H](NC(=O)[C@H](N)C3=CCC=CC3)[C@H]2SC1,inactive,–
CC(=O)OC(C)=O,inactive,–
Cc1ccc(N)cc1S(=O)(=O)O,inactive,–
COC(=O)c1cccc(Cl)c1,inactive,–
CC(=O)O[Si](C)(OC(C)=O)OC(C)=O,inactive,–
CC1(C)CC(OC(=O)CCCCCCCCC(=O)OC2CC(C)(C)NC(C)(C)C2)CC(C)(C)N1,–,-7.52% [at 15.8 µM]
CCOC(=O)CC1(C)OCC(C)O1 (centres undefined),inactive,–
